MEKK2 WT-MEK5: raises or lowers MEK5 binding to wildtype human MEKK2 PB1 domain | Q9Y2U5 | bead flow cytometry, Alexa488-MEK5 binding to MEKK2 WT; actives lie on both sides | binding response (% of control), % at 10 µM | 290,000 tested, 1.1% active; in the data active = binding response below about 67% or above about 130%
MEKK3 PB1 HTS: modulators (inhibitors or enhancers) of MEK5 binding to human MEKK3 PB1 domain; AID 1529; bead-based flow cytometry, Alexa488-MEK5 binding to MEKK3; actives lie on both sides; 0 = blocked by unlabeled MEK5, 100 = vehicle; binding response (% of control), % at 10 µM; 290,000 tested, 1.4% active; Q99759;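 active = binding response more than 3 SD above or below the average of its plate-row segment, actives on both sides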;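 also: Alexa488 bead fluorescence after subtracting the streptavidin-only scavenger bead signal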
Target sequence (Q99759 whole entry, looked up, the tested form may be a part): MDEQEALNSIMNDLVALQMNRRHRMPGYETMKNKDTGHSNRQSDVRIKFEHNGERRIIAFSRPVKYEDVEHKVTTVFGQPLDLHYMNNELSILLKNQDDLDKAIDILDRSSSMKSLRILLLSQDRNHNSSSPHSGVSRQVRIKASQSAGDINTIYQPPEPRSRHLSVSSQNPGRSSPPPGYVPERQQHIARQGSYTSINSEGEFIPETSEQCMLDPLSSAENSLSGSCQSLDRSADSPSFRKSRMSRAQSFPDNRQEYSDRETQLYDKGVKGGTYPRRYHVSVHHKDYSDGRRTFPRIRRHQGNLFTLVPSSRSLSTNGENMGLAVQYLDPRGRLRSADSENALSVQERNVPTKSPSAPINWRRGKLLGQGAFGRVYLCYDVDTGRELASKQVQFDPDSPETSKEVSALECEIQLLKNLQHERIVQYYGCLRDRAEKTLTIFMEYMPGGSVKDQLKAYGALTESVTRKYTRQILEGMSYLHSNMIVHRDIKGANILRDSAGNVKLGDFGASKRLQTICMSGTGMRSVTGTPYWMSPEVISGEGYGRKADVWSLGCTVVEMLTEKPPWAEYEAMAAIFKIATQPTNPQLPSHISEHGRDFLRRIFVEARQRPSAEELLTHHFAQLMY
MEKK2mut PB1 HTS: signal of MEK5 binding to mutant human MEKK2 PB1 domain | percent response, % at 10 µM | 290,000 tested, 0.35% active | bead flow cytometry, Alexa488-MEK5 binding to MEKK2 mutant; in the data active = percent response above about 24%, passing the limit was not always enough
CRFR2-BP ag: agonists of human CRF-binding protein/CRF-R2 receptor complex. HEK293 CRF-R2/CRF-BP, calcium dye fluorescence (FLIPR); percent of saturating CRF peptide response. activation, % at 13.2 µM. 350,000 tested, 0.46% active. AID 588473;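 active = activation of at least 50%, plus an integration ratio under a set limit after plate pattern correction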;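 also: plate controls were neutral control wells without compound for no effect and CRF at EC100 for full effect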
ABCB6 inh MLPCN: human ABCB6 transporter inhibition | AID 602162 | 360,000 tested, 0.19% active | K562-ABCB6 porphyrin accumulation, flow cytometry, 1 h; stronger effect = lower value | Q9NP58 | fluorescence ratio to DMSO, % at 10 µM;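 active = fluorescence ratio to DMSO below 75%, the collection mean minus 3 SD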;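 also: signal is porphyrin accumulated inside mitochondria; 100% equals median channel fluorescence of DMSO control wells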
CRFR2-BP antag: antagonists of CRF-binding protein/CRF-R2 receptor complex | HEK293 CRF-R2/CRF-BP, CRF-induced calcium fluorescence | 350,000 tested, 0.59% active | inhibition, % at 11.8 µM | AID 588475;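 active = inhibition of the ligand-induced calcium signal above about 50% at the single tested concentration, limit read from the data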
Starred values were filed as active, the others as inactive; . = no result shown; [ ] = remark or other dose. A selection: hits, their analogues and other compounds. The true share with any hit is near 2.9%.

SMILES | MEKK2 WT-MEK5 | MEKK3 PB1 HTS | MEKK2mut PB1 HTS | CRFR2-BP ag | ABCB6 inh MLPCN | CRFR2-BP antag
Cc1ccccc1OCC(O)CN1CCC(C)CC1 (stereo not drawn) | 0.0*[inhibitor] | 1.0*[inhibitor] | -47.0 | -3.3 | 104.0 | -3.2
O=[N+]([O-])c1ccc(N2CCOCC2)cc1NCc1ccccc1 | 99.0 | 101.0 | 6.0 | -1.4 | 94.0 | 63.8*
CN1CCN(Cc2c(O)ccc3cc(-c4ccccn4)c(=O)oc23)CC1 | 103.0 | 107.0 | -5.0 | 63.2* | 100.0 | -7.4
Cc1ccc(C2C(C#N)=C(N)SC(N)=C2C#N)c(C)c1 | 98.0 | 95.0 | 0.0 | 133.0* | 124.0 | -89.2
COc1ccc(C(c2nnnn2Cc2ccccc2)N2CCN(c3ccccc3)CC2)cc1 (stereo not drawn) | 93.0 | 92.0 | -1.0 | -0.5 | 103.0 | 56.9*
O=C(COC(=O)C1CCN(S(=O)(=O)c2ccccc2)CC1)NC(=O)c1ccc(OC(F)F)cc1 | 111.0 | 107.0 | 2.0 | 0.3 | 85.0 | 131.0*
CCCCS(=O)(=O)Nc1ccc(N2CCOCC2)c(S(=O)(=O)N2CCOCC2)c1 | 98.0 | 102.0 | -1.0 | -1.9 | 99.0 | 4.0
COCCn1nnnc1C(c1ccccc1)N1CCN(c2ccccc2)CC1 (stereo not drawn) | 105.0 | 109.0 | 3.0 | -1.5 | 96.0 | 52.2*
COC1=C/C(=C/c2c(N)n3c(nc2=O)sc2cc(S(C)(=O)=O)ccc23)C=CC1=O | 103.0 | 110.0 | 1.0 | 96.3* | 120.0 | -87.3
COc1ccc(S(=O)(=O)N(CC(C)C)C2CCS(=O)(=O)C2)cc1OC (stereo not drawn) | . | . | . | -0.4 | 94.0 | 71.0*
Cc1cccc(OCCCC(=O)NC(C)C)c1 | 95.0 | 93.0 | -1.0 | -0.1 | 102.0 | 81.6*
COc1ccc(S(=O)(=O)N2CCC(C(=O)NCc3ccncc3)CC2)cc1OC | 95.0 | 99.0 | -5.0 | 0.1 | 97.0 | 0.5
CC[C@@H](C)[C@@H]1CN([C@@H](CN2CCC[C@H]2CN2C(N)=NC[C@H]2CC(C)C)C(C)C)C(=N)N1CCc1ccc(Cl)c(Cl)c1 | . | . | . | 2.0 | 99.0 | 62.8*
CCN1C[C@@H]2[C@@H]3C(=O)N(Cc4ccccc4)C(=O)[C@@H]3[C@](C)(C1=O)N2C(=O)c1ccc(F)cc1 | . | . | . | -0.2 | 97.0 | 4.8
CCCCN(C(=O)c1cccc(S(=O)(=O)N2CC(C)OC(C)C2)c1)c1c(N)n(CC(C)C)c(=O)[nH]c1=O (stereo not drawn) | 101.0 | 100.0 | 4.0 | -0.6 | 97.0 | -19.5
Cn1nnnc1NCc1ccccc1F | 106.0 | 104.0 | 3.0 | -0.4 | 96.0 | 1.1
CN(CCO)S(=O)(=O)c1ccc2c(c1)C(=NNC(N)=O)c1cc(S(=O)(=O)N(C)CCO)ccc1-2 | 103.0 | 95.0 | -1.0 | 0.2 | 95.0 | 85.1*
Cc1ccccc1-c1nc(CN2CCC(C(=O)NCCCN3CCCC3)CC2)c(C)o1 | 198.0* | 102.0 | 51.0* | 0.1 | 107.0 | 11.2
CCOc1ccc(C(CCc2ccccc2)NC(=O)c2ccccc2OC)cc1OCC (stereo not drawn) | 99.0 | 100.0 | 2.0 | 4.3 | 101.0 | 75.7*
O=C(NC(C(=O)N/N=C/c1c2ccccc2cc2ccccc12)c1n[nH]c(=O)c2ccccc12)c1ccccc1 (stereo not drawn) | . | . | . | 0.1 | 107.0 | -1.5
CCCS(=O)(=O)N1CCC(C(=O)NCCCN(CC)c2cccc(C)c2)CC1 | 102.0 | 98.0 | -6.0 | -0.1 | 104.0 | -1.1
COc1ccc(-c2cc(C(=O)NCCN3CCOCC3)no2)cc1OC | 104.0 | 103.0 | 4.0 | -2.4 | 97.0 | -1.0
COc1cc2c(cc1OC)C(c1cccc(Br)c1)NC(=O)C2 (stereo not drawn) | 105.0 | 106.0 | 4.0 | -1.9 | 97.0 | 1.4
CC(C(=O)NCc1ccccc1)N1C(=O)c2ccccc2C1=O (stereo not drawn) | 101.0 | 101.0 | -1.0 | -0.5 | 102.0 | 18.0
COc1cccc(C(=O)COC(=O)C2CC(=O)N(c3ccc(Oc4ccccc4OC)cc3)C2)c1 (stereo not drawn) | 105.0 | 104.0 | 5.0 | 4.5 | 101.0 | 13.6
CC(C)(C)c1ccc(C(=O)NC(=S)NNC(=O)COc2ccccc2)cc1 | 104.0 | 103.0 | 5.0 | 95.7* | 100.0 | -63.9

High-throughput results as filed in PubChem.
